The text below walks through data of PubChem BioAssay (NCATS).

Records with an inconclusive call do not appear. Unmarked numbers belong to inactive results. Calls of active or inactive are those of the source. Calls follow the shape of the dose curve; as a rule, active = well fitted activation curve with a large enough effect; inconclusive = small, poorly fitted or top-dose-only effect; inactive = no such curve, though single readings can be large or run the other way.
Potency is read from the fitted curve at half-maximal effect.

Chain of Cellular tumor antigen p53 (Homo sapiens) (P04637 whole entry, looked up): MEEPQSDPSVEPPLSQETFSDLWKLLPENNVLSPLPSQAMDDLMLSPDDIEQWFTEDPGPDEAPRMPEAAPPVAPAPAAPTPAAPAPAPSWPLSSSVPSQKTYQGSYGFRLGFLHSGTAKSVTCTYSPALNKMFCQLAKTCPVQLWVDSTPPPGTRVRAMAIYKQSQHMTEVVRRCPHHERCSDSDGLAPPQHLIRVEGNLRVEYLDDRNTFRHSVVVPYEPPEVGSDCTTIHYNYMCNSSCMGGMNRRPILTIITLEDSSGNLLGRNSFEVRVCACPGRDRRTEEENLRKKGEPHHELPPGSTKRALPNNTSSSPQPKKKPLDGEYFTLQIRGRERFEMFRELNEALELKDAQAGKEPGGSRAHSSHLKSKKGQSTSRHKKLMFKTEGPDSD

The target of this test is Cellular tumor antigen p53 (Homo sapiens) (UniProt P04637). Put plainly: Primary qHTS for small molecule compounds that upregulate eGFP-tagged delta133p53alpha (in N-terminal) cells. (AID 2060322). Also: nearly all actives have a fitted effect of over 75% in size.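 As to activation: series mostly up to about 56 µM; 0% = DMSO vehicle and 100% = reference activator.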 The following applies: NCI-H358 eGFP-delta133p53alpha fluorescence, 24 h; activation: active compounds read high. In a few lines:
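NCI-H358 cells pre-induced 24 h with 10 ng/ml doxycycline to express N-terminal eGFP-delta133p53alpha, then dosed 24 h at 37C without doxycycline; fixed, Hoechst-stained, GFP intensity by laser scanning cytometry, normalized to DMSO (0%) and 57.5 uM 5-azacytidine (100%).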
(In general: qHTS replaces the single test concentration by a dilution series.)
In the case of `CC(/C=C/C1(O)C2(C)COC1(C)CC(=O)C2)O[C@@H]1O[C@H](CO)[C@@H](O)[C@H](O)[C@H]1O` (stereo not given in full), the activation is 2.68%. In the case of `CC1=C(C(=O)O[C@@H]2O[C@H](COC3OCC(O)C(O)C3O)[C@@H](O)[C@H](O)[C@H]2O)C(C)(C)CCC1` (stereo not given in full), the activation is -13%. Same read-out and setting: the figure for `CC1=CC(=O)CC(C)(C)C1/C=C/C(C)O[C@@H]1O[C@H](CO)[C@@H](O)[C@H](O)[C@H]1O[C@@H]1OC[C@](O)(CO)[C@H]1O` (stereo not given in full) is -2.68%; for `N#CC(CCCN1CCN(/N=C/c2cccnc2)CC1)(c1ccccc1)c1ccccc1` it is -7.16%. Regarding `C=C[C@H]1C(O[C@@H]2O[C@H](CO)[C@@H](O)[C@H](O)[C@H]2O)OC=C2C(=O)N3CCc4c([nH]c5ccccc45)C3CC21` (stereo not given in full), the Potency is 5.22 µM (active). On to `C[C@@H]1O[C@@H](O[C@H]2[C@@H]3C=CO[C@@H](O[C@@H]4O[C@H](CO)[C@@H](O)[C@H](O)[C@H]4O)[C@@H]3[C@@]3(CO)O[C@@H]23)[C@H](O)[C@H](OC(=O)/C=C/c2ccc(O)c(O)c2)[C@H]1O`, for which the activation is 2.29%. As for `CC(O)/C=C/C1(O)C2(C)COC1(C)CC(O)C2` (stereo not given), the activation was 9.82%. With `COc1cc(C2c3cc4c(c(O)c3CC(CO)C2C(=O)O)OCO4)cc(OC)c1O` (stereo not given), the activation was 9.82%. The same measure, in the same setting: as for `C=C1CC[C@H]2[C@@](C)(CCC(O)[C@@]2(C)CO)[C@@H]1C/C=C(/C(=O)O)C(O)CO` (stereo not given in full), the figure is -16.1%. For `COc1cc(N2CCC(N3CCN(C)CC3)CC2)ccc1Nc1ncc(Cl)c(-c2c[nH]c3ccccc23)n1`, the Potency was 8.49 µM (active).

For the compound `CC1CC2OCC3(O)CCC(O)C(C14CC(c1ccoc1)OC4=O)C23CO` (stereo not given), the activation is -6.11%.

`C/C=C1/CC2C(=O)Nc3cc(O)c(OC)cc3C(=O)N2C1` (stereo not given): the activation is -3.57%. Turning to `O=C(O)CCc1nccc2c1[nH]c1ccccc12`, the activation was 8.93%. Turning to `COc1cc(CC(COC2OC(CO)C(O)C(O)C2O)c2cc(/C=C/CO)cc(OC)c2O)ccc1O` (stereo not given), the activation was -6.25%.

In the case of `COc1cc(C2Oc3c(OC)cc(/C=C/C(=O)OC[C@H]4O[C@@H](OC(C)(C)C(=O)O)[C@H](O)[C@@H](O)[C@@H]4O)cc3C2CO)ccc1O` (stereo not given in full), the activation is -9.16%. In the case of `CN1CCCC1Cc1c[nH]c2ccc(CCS(=O)(=O)c3ccccc3)cc12` (stereo not given), the activation is 24.3%. Same read-out and setting: the figure for `COc1cc([C@H]2OC[C@]3(OC(C)=O)[C@@H](c4ccc(O[C@@H]5O[C@H](CO)[C@@H](O)[C@H](O)[C@H]5O)c(OC)c4)OC[C@H]23)ccc1O` is -3.82%; for `COc1cc(Nc2ccc([N+](=O)[O-])cc2C(=O)O)cc2ccccc12` it is -11.9%. The same measure, in the same setting: as for `C[C@@H]1C[C@H]2OC(=O)[C@@]3(C)CCC[C@](C)(C23)[C@@]1(O)CCC1=CC(=O)OC1O` (stereo not given in full), the figure is 9.16%.

Take `OCCc1ccc(O[C@@H]2O[C@H](CO)[C@@H](O)[C@H](O)[C@H]2O)c(O)c1`: the activation is 8.93%. For the compound `COc1cc(C2Oc3c(OC)cc(/C=C/C(=O)OC4CC(O)(C(=O)O)CC(O)C4O)cc3C2CO)ccc1O` (stereo not given), the activation is -32.8%.

`O=C(OC[C@H]1O[C@@H](Oc2ccccc2CO)[C@H](O)[C@@H](O)[C@@H]1O)c1ccccc1`: the activation is 7.63%.

For `O=C(O)/C=C/c1cc2c(cc1O[C@@H]1O[C@H](CO)[C@@H](O)[C@H](O)[C@H]1O)OCO2`, the activation was 9.92%. Regarding `COC(=O)c1c(CC=C(C)C)c(OC2OC(CO)C(O)C(O)C2O)c2ccccc2c1OC1OC(CO)C(O)C(O)C1O` (stereo not given), the activation was 20.6%. `C[C@]1(C2CCCC2)Cc2cc(OCC(=O)O)c(Cl)c(Cl)c2C1=O`: the activation is -3.67%.

For the compound `COc1cc(/C=C/C(=O)O[C@H]2[C@H](O)[C@@H](CO)O[C@@]2(CO)O[C@H]2O[C@H](COC(=O)c3ccc(O)cc3)[C@@H](O)[C@H](O)[C@H]2O)cc(OC)c1OC`, the activation is -19.8%. For the compound `CC1(O)CCC2C(C(=O)O)=COC(OC3OC(CO)C(O)C(O)C3OC(=O)/C=C/c3ccc(O)cc3)C21` (stereo not given), the activation was -16%.

For the compound `COC(=O)C1=CO[C@@H](O[C@@H]2O[C@H](CO)[C@@H](O)[C@H](O)[C@H]2O)[C@@H]2[C@@H](C)[C@@H](O)C[C@H]12`, the activation is -11.5%.

As for `NC(=O)[C@H](O[C@@H]1O[C@H](CO)[C@@H](O)[C@H](O)[C@H]1O)c1ccccc1`, the activation is 17.9%. Same read-out and setting: the figure for `CC(=O)c1c(C)cccc1O[C@@H]1O[C@H](CO)[C@@H](O)[C@H](O)[C@H]1O` is 13%. With `Fc1ccc(CN2CCC(Nc3ccc(C(F)(F)F)nn3)CC2)cc1F`, the activation was -6.21%.

With `COc1ccc(/C=C/C(=O)O[C@@H]2[C@@H](O)[C@@H](O)[C@H](O[C@@H]3C=C(CO)[C@H]4[C@H](O[C@@H]5O[C@H](CO)[C@@H](O)[C@H](O)[C@H]5O)OC=C[C@H]43)O[C@H]2C)cc1O`, the activation is -6.87%.

On to `Cc1c(-c2ccc3c(c2)OCO3)oc2ccc(C(O)C(C)O)cc12` (stereo not given), for which the activation was -8.4%. On to `C/C=C1/[C@H](O[C@@H]2O[C@H](CO)[C@@H](O)[C@H](O)[C@H]2O)OC=C(C(=O)OC)[C@H]1CC(=O)OCCc1ccc(OC(=O)C[C@@H]2C(C(=O)OC)=CO[C@@H](O[C@@H]3O[C@H](CO)[C@@H](O)[C@H](O)[C@H]3O)/C2=C/C)cc1`, for which the activation was -7.14%. With `COc1cc2c(cc1O)C1(Cc3ccc4c(c3C1=O)OCO4)N(C)CC2` (stereo not given), the activation was -7.63%. In the case of `CC1(C(=O)O)CC[C@]2(C(=O)OC3OC(CO)C(O)C(O)C3O)CC[C@]3(C)C(=CCC4[C@@]5(C)CC[C@H](OC6OCC(O)C(O)C6OC6OC(CO)C(O)C(O)C6O)C(C)(C)C5CC[C@]43C)C2C1` (stereo not given in full), the activation was -5.34%.

Take `CC1CCC2C(C(=O)O)=CC3(O)CC(C)(C)CC123` (stereo not given): the activation was -22.3%.

Turning to `CC1(C)CC[C@]2(C(=O)O[C@@H]3O[C@H](CO)[C@@H](O)[C@H](O)[C@H]3O)CC[C@]3(C)C(=CCC4[C@@]5(C)C[C@@H](O)[C@H](O)C(C)(C)C5[C@H](O)C[C@]43C)[C@@H]2[C@@H]1O` (stereo not given in full), the activation was -11.5%. As to `CC(=O)N[C@H]1[C@H](O[C@H]2CC[C@@]3(C)C(CC[C@]4(C)C3CC=C3C5CC(C)(C)CC[C@]5(C(=O)O)[C@H](O[C@@H]5O[C@H](CO)[C@@H](O)[C@H](O)[C@H]5O)C[C@]34C)C2(C)C)O[C@H](CO[C@@H]2OC[C@H](O)[C@H](O)[C@H]2O[C@@H]2OC[C@@H](O)[C@H](O)[C@H]2O)[C@@H](O)[C@@H]1O` (stereo not given in full), the activation is -9.16%. As to `O=C(OC[C@@]1(O)CO[C@@H](O[C@H]2[C@H](Oc3ccc(O)cc3)O[C@H](CO)[C@@H](O)[C@@H]2O)[C@@H]1O)c1ccc(O)cc1`, the activation was -19.1%.
